# Assay results reported in PubChem BioAssay.
# Results filed as inconclusive are left out. Activity calls are given as the source filed them. Unless noted, no stated cut-off is given here; in the data, active means inhibition above about 80%; inactive means the rest.
# How the values were obtained:
# [1] = viability loss in pontine glioma line – cell-based, SU-DIPG-XVII, MIPE5.0, CellTiter-Glo, qHTS, dose response (AID 1347060; cut-off not given, nearly all actives have AC50 up to about 26 µM); settings: CellTiter-Glo ATP luminescence
# [2] = viability loss in pontine glioma line – cell-based, SU-DIPG-XIII, MIPE4.0, CellTiter-Glo, qHTS, dose response (AID 1347061; cut-off not given, nearly all actives have AC50 up to about 37 µM;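 further: cells exposed to compound for 48 hours before readout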); settings: CellTiter-Glo ATP luminescence
# [3] = viability loss in pontine glioma line – cell-based, JHH-DIPG-1, MIPE4.0, CellTiter-Glo, qHTS, dose response (AID 1347062; cut-off not given, nearly all actives have AC50 up to about 27 µM); settings: JHH-DIPG-1 viability, CellTiter-Glo ATP luminescence
# [4] = viability loss in pontine glioma line – cell-based, SU-DIPG-IV, MIPE4.0, CellTiter-Glo, qHTS, dose response (AID 1347063; cut-off not given, nearly all actives have AC50 up to about 30 µM;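 further: compound exposure lasted 48 hours before the viability readout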); settings: CellTiter-Glo ATP luminescence
# [5] = viability loss in pontine glioma line – cell-based, SU-DIPG-XIII, MIPE5.0, CellTiter-Glo, qHTS, dose response (AID 1347064; cut-off not given, nearly all actives have AC50 up to about 23 µM); settings: CellTiter-Glo ATP luminescence
# [6] = growth inhibition of DIPG cells – cell-based, MIPE4.0 library, CellTiter-Glo luminescence, qHTS (AID 1347066; cut-off not given, nearly all actives have AC50 up to about 30 µM;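 further: cells exposed to compound for 48 hours before readout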); settings: SU-DIPG-VI viability, CellTiter-Glo ATP luminescence
# [7] = JHH-DIPG-1 glioma cell viability, MIPE5.0 library, CellTiter-Glo luminescence, qHTS (AID 1347067; cut-off not given, nearly all actives have AC50 up to about 26 µM;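 further: cells exposed to compound for 48 hours before readout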); settings: JHH-DIPG-1 glioma viability, CellTiter-Glo ATP luminescence
# [8] = growth inhibition of DIPG cells – cell-based, MIPE5.0 library, qHTS (AID 1347068; cut-off not given, nearly all actives have IC50 up to about 30 µM); settings: SU-DIPG-XXV viability
# [9] = growth inhibition, single agent or in combination, cell-based, chromothripsis tumors, cisplatin or BGB combos (AID 1671449); settings: LFS_MB_P medulloblastoma cells;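 further: cells exposed for 96 hours; 0% = vehicle DMSO and 100% = killing by high DMSO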
# [10] = growth inhibition, single agent and combos, cell-based, chromothripsis tumors, cisplatin or BGB combos (AID 1671450); settings: HDN33 neuroblastoma cells, stronger effect = higher value;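 further: cells exposed to compound for four days; 0% = vehicle DMSO and 100% = cell killing by high DMSO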
# [11] = growth inhibition, single agents and combos, ICB984, cell-based, cisplatin or BGB combos, synergistic combos for chromothripsis tumors (AID 1671451; call rule not given here;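 further: cells exposed for 96 hours before readout; 0% = vehicle DMSO and 100% = killing by high DMSO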); settings: ICB984 medulloblastoma cells, drug combinations, stronger effect = higher value
# [12] = growth inhibition, single agents and combos, LFS_MB_1R, cell-based, cisplatin or BGB combos, synergistic combos for chromothripsis tumors (AID 1671452); settings: LFS_MB_1R medulloblastoma cells, stronger effect = higher value;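 further: cells exposed for 96 hours before readout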
# [13] = growth inhibition, single agents and combos, HTB85, cell-based, BGB or cisplatin IC20 combos, synergistic combos for chromothripsis tumors (AID 1671453); settings: HTB85 osteosarcoma cells, drug combinations, stronger effect = higher value;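 further: cells exposed for 96 hours before readout; 0% = vehicle DMSO and 100% = high DMSO killing control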
# [14] = growth inhibition, single agents and combos, CRL2098, cell-based, BGB or cisplatin IC20 combos, synergistic combos for chromothripsis tumors (AID 1671454); settings: CRL2098 osteosarcoma cells, drug combinations, stronger effect = higher value;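 further: cells exposed for 96 h before readout; 0% = vehicle DMSO and 100% = killing by high DMSO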
# [15] = growth inhibition, single agents and combos, HD-MB03, cell-based, BGB or cisplatin IC20 combos, synergistic combos for chromothripsis tumors (AID 1671455; in the data active means inhibition above about 83%;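 further: 0% = vehicle DMSO and 100% = high DMSO as cytotoxic control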); settings: HD-MB03 medulloblastoma cells, stronger effect = higher value
# [16] = growth inhibition, single agents and combos, UWB1.289, cell-based, BGB or cisplatin combos, synergistic combos for chromothripsis tumors (AID 1671456); settings: UWB1.289 ovarian carcinoma cells, stronger effect = higher value;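 further: cells exposed to compound for four days; 0% = vehicle DMSO and 100% = killing by high DMSO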
# [17] = growth inhibition, single agents and combos, LFS_MB_2R, cell-based, cisplatin combos, synergistic combos for chromothripsis tumors (AID 1671457); settings: LFS_MB_2R medulloblastoma cells, stronger effect = higher value;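 further: cells exposed to compound for four days before readout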
# [18] = growth inhibition, MDA-MB-436, cell-based, BGB or cisplatin combos, synergistic combos for chromothripsis tumors (AID 1671458; call rule not given here;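 further: cells exposed for 96 hours; 0% = vehicle DMSO and 100% = killing by high DMSO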); settings: MDA-MB-436 breast carcinoma growth inhibition, drug combinations, stronger effect = higher value
# [19] = UWB1.289_BRCA1 ovarian cancer growth, cell-based, BGB or cisplatin combinations (AID 1671459); settings: UWB1.289 BRCA1 ovarian carcinoma, drug combinations, stronger effect = higher value
# [20] = drug combination toxicity in non-malignant astrocytes – cell-based, BGB or cisplatin IC20 combos, cytotoxicity control for chromothriptic childhood tumor combination screen (AID 1671460); settings: Human astrocytes, viability inhibition, drug combinations, at 0.5 µM, stronger effect = higher value;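 further: cells exposed to compounds for 96 hours before viability readout; 0% = vehicle and 100% = killing control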
# [21] = BT084 cell growth, single and combined drugs, ICGC_MB145, cisplatin and BGB IC40 combos (AID 1671461); settings: BT084 medulloblastoma cells, drug combinations, stronger effect = higher value;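 further: cells exposed to drugs for 96 hours; 0% = vehicle DMSO and 100% = high DMSO full killing control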
# [22] = RCMB18 cell growth, single agent and combined, cisplatin and BGB IC40 combos (AID 1671462); settings: RCMB18 medulloblastoma cells, stronger effect = higher value;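 further: cells exposed to compound for four days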
# [23] = CRL1545 cell growth, single agent and combined, cisplatin and BGB IC20 combos (AID 1671464); settings: CRL1545 osteosarcoma cells, stronger effect = higher value;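 further: cells exposed to compound for 96 hours before readout; 0% = vehicle DMSO and 100% = high DMSO killing control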
# [24] = measured here: combination with BGB IC40, at 0.05 µM
# [25] = measured here: with BGB IC20 combination, at 0.5 µM
# [26] = measured here: with cisplatin IC20 combination, at 0.5 µM
# [27] = measured here: combination with cisplatin, at 0.5 µM
# [28] = measured here: combination with cisplatin, at 5 µM
smiles,measurement,setting,value
CN(C)NC(=O)CCC(=O)O,outcome,[1],inactive
same,outcome,[2],inactive
same,outcome,[3],inactive
same,outcome,[4],inactive
same,outcome,[5],inactive
same,outcome,[6],inactive
same,outcome,[7],inactive
same,outcome,[8],inactive
same,inhibition,"[9]; at 0.5 µM, stronger effect = higher value",-0.95% (inactive)
same,inhibition,"[9]; measured here: combination with BGB IC20, at 0.005 µM",-31%
same,inhibition,"[9]; measured here: combination with BGB IC40, at 0.005 µM",-30.2%
same,inhibition,[9]; [24],-24.7%
same,inhibition,"[9]; measured here: combination with cisplatin, at 0.5 µM, stronger effect = higher value",2.21%
same,inhibition,"[9]; measured here: combination with cisplatin, at 5 µM, stronger effect = higher value",-34.9%
same,inhibition,"[10]; BGB combo, at 5 µM",-23.5%
same,inhibition,[10]; at 0.5 µM,-21.4% (inactive)
same,inhibition,"[10]; cisplatin combo, at 5 µM",-14%
same,inhibition,[10]; [25],-37.1%
same,inhibition,[10]; [26],-10.8%
same,inhibition,"[10]; single agent, at 5 µM",-11.1%
same,inhibition,"[11]; BGB IC20 combo, at 0.005 µM",-38.4%
same,inhibition,"[11]; BGB IC40 combo, at 0.005 µM",-26.9%
same,inhibition,"[11]; BGB IC40 combo, at 0.05 µM",-23.3%
same,inhibition,[11]; at 0.5 µM,-22.7% (inactive)
same,inhibition,"[11]; cisplatin combo, at 0.05 µM",-27.8%
same,inhibition,"[11]; cisplatin combo, at 0.5 µM",-26.2%
same,inhibition,"[11]; cisplatin combo, at 5 µM",-3.89%
same,inhibition,"[11]; measured here: 5 uM single agent, at 5 µM",-1.92%
same,inhibition,[12]; at 0.5 µM,-2.69% (inactive)
same,inhibition,[12]; [24],-23.8%
same,inhibition,[12]; [27],18.7%
same,inhibition,[12]; [28],-7.99%
same,inhibition,[13]; at 0.5 µM,-8.01% (inactive)
same,inhibition,"[13]; measured here: with BGB IC20, at 0.5 µM",-17.1%
same,inhibition,"[13]; measured here: with BGB IC20, at 5 µM",-18.2%
same,inhibition,"[13]; measured here: with cisplatin IC20, at 0.5 µM",10.6%
same,inhibition,"[13]; measured here: with cisplatin IC20, at 5 µM",-1.55%
same,inhibition,"[13]; single agent, at 5 µM",-16.5%
same,inhibition,[14]; at 0.5 µM,-47.3% (inactive)
same,inhibition,"[14]; measured here: combination with BGB at IC20, at 0.5 µM",-35.5%
same,inhibition,"[14]; measured here: combination with cisplatin at IC20, at 0.5 µM",-70.4%
same,inhibition,[15]; at 0.5 µM,-8.93% (inactive)
same,inhibition,"[15]; measured here: combo with BGB at IC20, at 0.5 µM",-16.7%
same,inhibition,"[15]; measured here: combo with cisplatin at IC20, at 0.5 µM",-5.27%
same,inhibition,[16]; at 0.5 µM,-6.42% (inactive)
same,inhibition,"[16]; measured here: inhibition with BGB combination, at 0.05 µM",-16.9%
same,inhibition,"[16]; measured here: inhibition with cisplatin combination, at 0.05 µM",-15.9%
same,inhibition,[17]; at 0.5 µM,-22.3% (inactive)
same,inhibition,[17]; [27],-20.6%
same,inhibition,[17]; [28],-15.1%
same,inhibition,[18]; at 0.5 µM,-23% (inactive)
same,inhibition,"[18]; measured here: BGB combination, at 0.5 µM",-22.6%
same,inhibition,"[18]; measured here: BGB combination, at 5 µM",-35.6%
same,inhibition,"[18]; measured here: cisplatin combination, at 0.5 µM",-26.7%
same,inhibition,"[18]; measured here: cisplatin combination, at 5 µM",-43.4%
same,inhibition,"[19]; BGB combination, concentration series, at 5 µM",-16%
same,inhibition,[19]; at 0.5 µM,-15.1% (inactive)
same,inhibition,"[19]; cisplatin combination, concentration series, at 5 µM",-31.4%
same,inhibition,[20],-16.7% (inactive)
same,inhibition,[20]; measured here: combo with BGB IC20,-24.5%
same,inhibition,[20]; measured here: combo with cisplatin IC20,-4.55%
same,inhibition,[21]; at 0.5 µM,-3.48% (inactive)
same,inhibition,"[21]; cisplatin combination, at 0.5 µM",-21.4%
same,inhibition,"[21]; cisplatin combination, at 5 µM",-13.9%
same,inhibition,"[21]; measured here: BGB IC40 combination 0.05 uM, at 0.05 µM",-20.2%
same,inhibition,"[21]; single agent, at 5 µM",-16.7%
same,inhibition,[22]; at 0.5 µM,-11.5% (inactive)
same,inhibition,"[22]; cisplatin combo, at 5 µM",1.98%
same,inhibition,"[22]; measured here: BGB IC40 combination, at 0.05 µM",-3.93%
same,inhibition,[22]; [27],15.6%
same,inhibition,"[22]; single agent, at 5 µM",-10.2%
same,inhibition,[23]; at 0.5 µM,-22.5% (inactive)
same,inhibition,[23]; [25],-20%
same,inhibition,[23]; [26],-25.8%
same,inhibition,"[23]; single agent, at 0.05 µM",-6.7%
same,inhibition,"[23]; single agent, at 5 µM",-28%
